# Columns and labels:
# Assay in all cases: DAPPL (digital affinity profiling via proximity ligation, sequencing); 10 mM Tris-HCl pH 7.5, 50 mM NaCl, 1 mM DTT, 4% glycerol, room temperature, 30 min; GST-TFs on glutathione beads, 16-mer random dsDNA library, 0.1% formaldehyde crosslink after washing; high values mean tight binding
# [1] = biological target: T1, FEV (Homo sapiens, UniProt Q99581 1-238); details: protein: recombinant; tags: N-terminal GST; dsDNA, one strand shown
# T1 sequence: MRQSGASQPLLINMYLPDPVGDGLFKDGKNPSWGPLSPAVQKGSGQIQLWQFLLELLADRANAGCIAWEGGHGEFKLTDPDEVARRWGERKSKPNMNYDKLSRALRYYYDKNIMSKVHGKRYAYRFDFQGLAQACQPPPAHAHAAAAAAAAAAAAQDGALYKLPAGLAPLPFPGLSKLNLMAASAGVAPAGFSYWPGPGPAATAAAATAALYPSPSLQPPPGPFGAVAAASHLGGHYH
# Outline: (§1)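 Yeast served to express human transcription factors as GST fusions, which were then captured on glutathione beads and labelled with DNA barcodes. Pooled with a tag-only sample, they were incubated with 200 nmole of a 16-mer random double-stranded DNA library for 30 min at room temperature in Tris/NaCl/DTT/glycerol buffer, washed, crosslinked with 0.1% formaldehyde, ligated by proximity, amplified by PCR and sequenced. Dividing each hexamer's read frequency for a factor by its frequency for the tag-only sample gives the binding signal.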
# [2] = biological target: ETV5 (Homo sapiens, UniProt P41161 1-510); details: protein: recombinant; tags: N-terminal GST; dsDNA, one strand shown
# Outline: as §1
# [3] = biological target: HSF1 (Homo sapiens, UniProt Q00613 1-529); details: protein: recombinant; tags: N-terminal GST; chain copies: 3; dsDNA, one strand shown
# Outline: as §1
# [4] = biological target: T2, SPIC (Homo sapiens, UniProt Q8N5J4 1-248); details: protein: recombinant; tags: N-terminal GST; dsDNA, one strand shown
# T2 sequence: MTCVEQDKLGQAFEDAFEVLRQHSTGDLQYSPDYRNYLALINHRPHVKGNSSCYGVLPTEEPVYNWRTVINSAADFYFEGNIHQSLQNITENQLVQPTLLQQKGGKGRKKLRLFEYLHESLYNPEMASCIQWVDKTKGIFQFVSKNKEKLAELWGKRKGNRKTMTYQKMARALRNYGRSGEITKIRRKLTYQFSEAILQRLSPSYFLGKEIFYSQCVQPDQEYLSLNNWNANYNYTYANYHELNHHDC
# Outline: as §1
# [5] = biological target: ELF4 (Homo sapiens, UniProt Q99607 1-663); details: protein: recombinant; tags: N-terminal GST; dsDNA, one strand shown
# Outline: as §1
# [6] = biological target: T3, ELK4 (Homo sapiens, UniProt P28324-2 1-405); details: protein: recombinant; tags: N-terminal GST; dsDNA, one strand shown
# T3 sequence: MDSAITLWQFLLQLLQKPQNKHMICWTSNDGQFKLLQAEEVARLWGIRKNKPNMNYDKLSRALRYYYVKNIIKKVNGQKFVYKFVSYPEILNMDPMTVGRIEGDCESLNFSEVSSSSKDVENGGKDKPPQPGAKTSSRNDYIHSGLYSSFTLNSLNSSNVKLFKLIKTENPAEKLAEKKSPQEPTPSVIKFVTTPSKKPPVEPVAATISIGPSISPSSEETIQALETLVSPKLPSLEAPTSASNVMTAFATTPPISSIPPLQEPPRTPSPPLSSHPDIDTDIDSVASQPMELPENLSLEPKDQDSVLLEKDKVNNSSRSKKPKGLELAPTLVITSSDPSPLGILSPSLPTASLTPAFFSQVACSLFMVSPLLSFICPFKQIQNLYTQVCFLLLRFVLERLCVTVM
# Outline: as §1
# [7] = biological target: T4, ETV2 (Homo sapiens, UniProt O00321 1-342); details: protein: recombinant; tags: N-terminal GST; dsDNA, one strand shown
# T4 sequence: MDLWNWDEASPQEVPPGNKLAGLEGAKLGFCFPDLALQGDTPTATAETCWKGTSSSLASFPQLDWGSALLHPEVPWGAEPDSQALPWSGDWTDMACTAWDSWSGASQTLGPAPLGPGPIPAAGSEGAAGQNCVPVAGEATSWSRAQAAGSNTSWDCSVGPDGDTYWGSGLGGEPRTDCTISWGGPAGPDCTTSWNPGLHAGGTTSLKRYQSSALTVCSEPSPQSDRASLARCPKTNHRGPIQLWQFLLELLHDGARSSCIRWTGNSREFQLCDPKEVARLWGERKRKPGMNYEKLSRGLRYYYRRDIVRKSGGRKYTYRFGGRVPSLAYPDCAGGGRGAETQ
# Outline: as §1
# [8] = biological target: T5, ELF3 (Homo sapiens, UniProt P78545 1-371); details: protein: recombinant; tags: N-terminal GST; dsDNA, one strand shown
# T5 sequence: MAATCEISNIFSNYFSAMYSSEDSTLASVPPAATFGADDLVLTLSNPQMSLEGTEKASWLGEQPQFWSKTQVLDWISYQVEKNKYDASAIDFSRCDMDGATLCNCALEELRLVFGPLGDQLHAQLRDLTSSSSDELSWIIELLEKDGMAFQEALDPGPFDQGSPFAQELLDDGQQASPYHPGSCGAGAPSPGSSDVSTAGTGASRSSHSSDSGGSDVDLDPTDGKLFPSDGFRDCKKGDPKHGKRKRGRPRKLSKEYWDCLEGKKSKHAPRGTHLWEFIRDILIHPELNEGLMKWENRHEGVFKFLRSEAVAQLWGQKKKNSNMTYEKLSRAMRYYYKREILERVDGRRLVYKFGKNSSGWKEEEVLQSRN
# Outline: as §1
# [9] = biological target: CRX (Homo sapiens, UniProt O43186 1-299); details: protein: recombinant; tags: N-terminal GST; dsDNA, one strand shown
# Outline: as §1
# [10] = biological target: ETV1 (Homo sapiens, UniProt P50549 1-477); details: protein: recombinant; tags: N-terminal GST; dsDNA, one strand shown
# Outline: as §1
# Chain of ETV1 (P50549 whole entry): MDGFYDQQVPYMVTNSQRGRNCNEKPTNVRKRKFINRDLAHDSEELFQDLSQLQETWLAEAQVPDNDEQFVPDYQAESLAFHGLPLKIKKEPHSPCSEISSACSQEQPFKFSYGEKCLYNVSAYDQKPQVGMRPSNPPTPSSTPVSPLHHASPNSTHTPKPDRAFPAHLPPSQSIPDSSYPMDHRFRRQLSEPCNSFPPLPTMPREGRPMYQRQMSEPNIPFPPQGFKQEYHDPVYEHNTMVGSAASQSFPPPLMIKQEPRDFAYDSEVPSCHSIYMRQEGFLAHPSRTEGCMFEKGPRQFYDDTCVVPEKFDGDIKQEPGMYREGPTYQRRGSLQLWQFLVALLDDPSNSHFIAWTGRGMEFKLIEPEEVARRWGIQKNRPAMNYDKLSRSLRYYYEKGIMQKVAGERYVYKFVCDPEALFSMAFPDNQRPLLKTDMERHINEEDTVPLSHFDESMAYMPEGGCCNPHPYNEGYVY
# Chain of ELF4 (Q99607 whole entry): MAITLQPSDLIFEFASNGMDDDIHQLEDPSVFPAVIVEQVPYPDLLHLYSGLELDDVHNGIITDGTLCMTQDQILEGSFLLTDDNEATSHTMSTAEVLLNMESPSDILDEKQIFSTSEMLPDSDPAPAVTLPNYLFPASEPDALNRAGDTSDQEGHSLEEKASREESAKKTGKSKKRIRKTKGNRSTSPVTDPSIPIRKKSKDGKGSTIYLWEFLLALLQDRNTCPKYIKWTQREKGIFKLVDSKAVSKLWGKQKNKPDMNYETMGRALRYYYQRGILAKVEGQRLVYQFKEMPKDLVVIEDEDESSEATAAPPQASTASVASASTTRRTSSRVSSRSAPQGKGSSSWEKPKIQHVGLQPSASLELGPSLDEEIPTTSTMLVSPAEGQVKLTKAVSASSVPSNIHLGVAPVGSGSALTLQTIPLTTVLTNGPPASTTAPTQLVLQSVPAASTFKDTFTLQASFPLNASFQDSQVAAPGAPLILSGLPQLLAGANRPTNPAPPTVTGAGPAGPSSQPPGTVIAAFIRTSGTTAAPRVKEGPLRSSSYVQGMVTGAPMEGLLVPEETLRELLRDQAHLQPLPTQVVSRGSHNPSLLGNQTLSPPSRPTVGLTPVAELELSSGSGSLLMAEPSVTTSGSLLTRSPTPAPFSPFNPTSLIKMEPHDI
# Chain of ETV5 (P41161 whole entry): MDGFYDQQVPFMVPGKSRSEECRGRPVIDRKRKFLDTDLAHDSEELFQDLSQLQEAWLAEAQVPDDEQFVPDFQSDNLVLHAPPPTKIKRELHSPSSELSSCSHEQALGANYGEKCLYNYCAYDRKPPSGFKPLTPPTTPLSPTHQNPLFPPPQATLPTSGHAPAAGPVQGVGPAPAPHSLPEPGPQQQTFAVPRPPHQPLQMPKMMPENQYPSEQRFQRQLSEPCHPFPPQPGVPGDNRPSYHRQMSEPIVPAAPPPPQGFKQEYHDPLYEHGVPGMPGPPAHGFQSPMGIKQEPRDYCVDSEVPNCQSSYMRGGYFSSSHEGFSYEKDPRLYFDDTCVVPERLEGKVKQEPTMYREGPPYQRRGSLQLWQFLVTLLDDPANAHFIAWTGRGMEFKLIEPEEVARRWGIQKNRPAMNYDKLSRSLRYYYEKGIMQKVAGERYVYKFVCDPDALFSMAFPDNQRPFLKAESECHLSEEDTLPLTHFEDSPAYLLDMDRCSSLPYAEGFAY
# Chain of CRX (O43186 whole entry): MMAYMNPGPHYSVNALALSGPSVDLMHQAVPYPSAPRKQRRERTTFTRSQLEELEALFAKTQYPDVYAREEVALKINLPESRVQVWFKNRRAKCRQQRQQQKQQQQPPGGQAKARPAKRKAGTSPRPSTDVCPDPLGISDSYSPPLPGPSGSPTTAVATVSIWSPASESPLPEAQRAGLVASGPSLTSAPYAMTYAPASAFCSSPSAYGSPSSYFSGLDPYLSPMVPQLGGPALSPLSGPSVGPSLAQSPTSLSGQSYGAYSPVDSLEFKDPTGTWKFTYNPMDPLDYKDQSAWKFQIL
# Chain of HSF1 (Q00613 whole entry): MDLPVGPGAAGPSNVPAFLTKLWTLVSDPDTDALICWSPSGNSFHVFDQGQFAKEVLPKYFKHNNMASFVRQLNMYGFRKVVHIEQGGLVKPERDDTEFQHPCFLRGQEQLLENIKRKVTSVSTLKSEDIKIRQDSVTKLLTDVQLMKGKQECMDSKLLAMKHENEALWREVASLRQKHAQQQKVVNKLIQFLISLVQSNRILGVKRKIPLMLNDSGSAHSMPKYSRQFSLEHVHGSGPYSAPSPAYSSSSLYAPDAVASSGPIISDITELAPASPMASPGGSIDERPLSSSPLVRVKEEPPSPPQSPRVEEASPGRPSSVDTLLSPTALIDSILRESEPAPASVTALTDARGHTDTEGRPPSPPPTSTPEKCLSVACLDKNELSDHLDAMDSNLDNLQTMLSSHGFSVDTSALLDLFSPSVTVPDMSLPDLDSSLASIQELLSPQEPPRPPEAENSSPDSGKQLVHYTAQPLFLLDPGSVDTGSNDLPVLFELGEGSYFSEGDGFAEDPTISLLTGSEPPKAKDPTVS
sequence,measurement,setting,value
ATAGCT,binding signal,[1],"1.16 fold enrichment (6-mer frequency, TF over GST control)"
same,binding signal,[2],"1.2 fold enrichment (6-mer frequency, TF over GST control)"
same,binding signal,[3],"1.06 fold enrichment (6-mer frequency, TF over GST control)"
same,binding signal,[4],"1.15 fold enrichment (6-mer frequency, TF over GST control)"
same,binding signal,[5],"1.07 fold enrichment (6-mer frequency, TF over GST control)"
same,binding signal,[6],"1.25 fold enrichment (6-mer frequency, TF over GST control)"
same,binding signal,[7],"1.27 fold enrichment (6-mer frequency, TF over GST control)"
same,binding signal,[8],"1.26 fold enrichment (6-mer frequency, TF over GST control)"
same,binding signal,[9],"1.26 fold enrichment (6-mer frequency, TF over GST control)"
same,binding signal,[10],"1.11 fold enrichment (6-mer frequency, TF over GST control)"
TACGTT,binding signal,[1],"1.35 fold enrichment (6-mer frequency, TF over GST control)"
same,binding signal,[2],"1.33 fold enrichment (6-mer frequency, TF over GST control)"
same,binding signal,[3],"1.24 fold enrichment (6-mer frequency, TF over GST control)"
same,binding signal,[4],"1.47 fold enrichment (6-mer frequency, TF over GST control)"
same,binding signal,[5],"1.23 fold enrichment (6-mer frequency, TF over GST control)"
same,binding signal,[6],"1.29 fold enrichment (6-mer frequency, TF over GST control)"
same,binding signal,[7],"1.27 fold enrichment (6-mer frequency, TF over GST control)"
same,binding signal,[8],"1.12 fold enrichment (6-mer frequency, TF over GST control)"
same,binding signal,[9],"1.34 fold enrichment (6-mer frequency, TF over GST control)"
same,binding signal,[10],"1.29 fold enrichment (6-mer frequency, TF over GST control)"
TACGCA,binding signal,[1],"1.16 fold enrichment (6-mer frequency, TF over GST control)"
same,binding signal,[2],"1.21 fold enrichment (6-mer frequency, TF over GST control)"
same,binding signal,[3],"1.06 fold enrichment (6-mer frequency, TF over GST control)"
same,binding signal,[4],"1.16 fold enrichment (6-mer frequency, TF over GST control)"
same,binding signal,[5],"1.23 fold enrichment (6-mer frequency, TF over GST control)"
same,binding signal,[6],"1.12 fold enrichment (6-mer frequency, TF over GST control)"
same,binding signal,[7],"1.15 fold enrichment (6-mer frequency, TF over GST control)"
same,binding signal,[8],"1.19 fold enrichment (6-mer frequency, TF over GST control)"
same,binding signal,[9],"1.21 fold enrichment (6-mer frequency, TF over GST control)"
same,binding signal,[10],"1.25 fold enrichment (6-mer frequency, TF over GST control)"
GTTCGA,binding signal,[1],"1.02 fold enrichment (6-mer frequency, TF over GST control)"
same,binding signal,[2],"1.07 fold enrichment (6-mer frequency, TF over GST control)"
same,binding signal,[3],"1.9 fold enrichment (6-mer frequency, TF over GST control)"
same,binding signal,[4],"1.15 fold enrichment (6-mer frequency, TF over GST control)"
same,binding signal,[5],"1.12 fold enrichment (6-mer frequency, TF over GST control)"
same,binding signal,[6],"1.07 fold enrichment (6-mer frequency, TF over GST control)"
same,binding signal,[7],"1 fold enrichment (6-mer frequency, TF over GST control)"
same,binding signal,[8],"1.13 fold enrichment (6-mer frequency, TF over GST control)"
same,binding signal,[9],"1.11 fold enrichment (6-mer frequency, TF over GST control)"
same,binding signal,[10],"1.08 fold enrichment (6-mer frequency, TF over GST control)"
GCTCAG,binding signal,[1],"1.11 fold enrichment (6-mer frequency, TF over GST control)"
same,binding signal,[2],"1.17 fold enrichment (6-mer frequency, TF over GST control)"
same,binding signal,[3],"1.13 fold enrichment (6-mer frequency, TF over GST control)"
same,binding signal,[4],"1.23 fold enrichment (6-mer frequency, TF over GST control)"
same,binding signal,[5],"1.19 fold enrichment (6-mer frequency, TF over GST control)"
same,binding signal,[6],"1.22 fold enrichment (6-mer frequency, TF over GST control)"
same,binding signal,[7],"1.18 fold enrichment (6-mer frequency, TF over GST control)"
same,binding signal,[8],"1.03 fold enrichment (6-mer frequency, TF over GST control)"
same,binding signal,[9],"1.41 fold enrichment (6-mer frequency, TF over GST control)"
same,binding signal,[10],"1.13 fold enrichment (6-mer frequency, TF over GST control)"
ACAACT,binding signal,[1],"1.35 fold enrichment (6-mer frequency, TF over GST control)"
same,binding signal,[2],"1.32 fold enrichment (6-mer frequency, TF over GST control)"
same,binding signal,[3],"1.11 fold enrichment (6-mer frequency, TF over GST control)"
same,binding signal,[4],"1.39 fold enrichment (6-mer frequency, TF over GST control)"
same,binding signal,[5],"1.36 fold enrichment (6-mer frequency, TF over GST control)"
same,binding signal,[6],"1.34 fold enrichment (6-mer frequency, TF over GST control)"
same,binding signal,[7],"1.29 fold enrichment (6-mer frequency, TF over GST control)"
same,binding signal,[8],"1.42 fold enrichment (6-mer frequency, TF over GST control)"
same,binding signal,[9],"1.02 fold enrichment (6-mer frequency, TF over GST control)"
same,binding signal,[10],"1.27 fold enrichment (6-mer frequency, TF over GST control)"
CACTAT,binding signal,[1],"1.21 fold enrichment (6-mer frequency, TF over GST control)"
same,binding signal,[2],"1.2 fold enrichment (6-mer frequency, TF over GST control)"
same,binding signal,[3],"1.05 fold enrichment (6-mer frequency, TF over GST control)"
same,binding signal,[4],"1.2 fold enrichment (6-mer frequency, TF over GST control)"
same,binding signal,[5],"1.26 fold enrichment (6-mer frequency, TF over GST control)"
same,binding signal,[6],"1.25 fold enrichment (6-mer frequency, TF over GST control)"
same,binding signal,[7],"1.09 fold enrichment (6-mer frequency, TF over GST control)"
same,binding signal,[8],"1.32 fold enrichment (6-mer frequency, TF over GST control)"
same,binding signal,[9],"1.05 fold enrichment (6-mer frequency, TF over GST control)"
same,binding signal,[10],"1.14 fold enrichment (6-mer frequency, TF over GST control)"
TTTACC,binding signal,[1],"1.32 fold enrichment (6-mer frequency, TF over GST control)"
same,binding signal,[2],"1.29 fold enrichment (6-mer frequency, TF over GST control)"
same,binding signal,[3],"1.25 fold enrichment (6-mer frequency, TF over GST control)"
same,binding signal,[4],"1.17 fold enrichment (6-mer frequency, TF over GST control)"
same,binding signal,[5],"1.24 fold enrichment (6-mer frequency, TF over GST control)"
same,binding signal,[6],"1.41 fold enrichment (6-mer frequency, TF over GST control)"
same,binding signal,[7],"1.3 fold enrichment (6-mer frequency, TF over GST control)"
same,binding signal,[8],"1.2 fold enrichment (6-mer frequency, TF over GST control)"
same,binding signal,[9],"1.48 fold enrichment (6-mer frequency, TF over GST control)"
same,binding signal,[10],"1.16 fold enrichment (6-mer frequency, TF over GST control)"

# — article PMC7862700, “An all-to-all approach to the identification of sequence-specific readers for epigenetic DNA modifications on cytosine”
